The full list was thinned out, with hits kept by preference.
PI4K2A inh = blocks human PI4K2A kinase activity. hit rate 0.13% among 420,000. AID 1346378. purified PI4K2A, ADP-Glo luminescence, 1 h; stronger effect = lower value. Q9BTU6. activity change, negative = inhibition, % at 76.9 µM; in the data active = activity change below about -50%; inconclusive = mostly about -30% to -49%;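 note: -100% = wells without enzyme as full effect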
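Compounds are screened against recombinant PI4K2A using PI as substrate and ATP, the latter dispensed at 300 microM. Reactions run one hour at ambient temperature before ADP-Glo detection; full inhibition defined by wells lacking enzyme.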
Pin1 inhibitor = inhibitors of human Pin1 | Pin1 FP peptide displacement, HiFluor488, 10 min | Q13526 | AID 504891 | Potency, µM (titrated, usually from 115 µM), inactives show at the highest dose activity, negative = inhibition, usual class: inhibitors | hit rate 0.009% among 390,000; active = well fitted inhibition curve with a large enough effect in the polarisation, with a control signal flat, not every such curve was filed as active; inconclusive = small, poorly fitted or top-dose-only effect, or effect the other way, or a change in a side signal; inactive = no such curve, though single readings can be large or run the other way; the % refers to the polarisation; note: potency is the fitted concentration of half-maximal effect
Target sequence (Q13526 whole entry, looked up): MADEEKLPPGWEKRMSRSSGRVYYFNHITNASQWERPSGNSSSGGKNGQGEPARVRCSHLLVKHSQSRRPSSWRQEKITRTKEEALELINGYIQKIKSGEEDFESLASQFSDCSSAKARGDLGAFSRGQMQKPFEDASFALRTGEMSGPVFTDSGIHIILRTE
Tb PFK inh = blocks T. brucei phosphofructokinase. O15648. T. brucei PFK, ADP-Glo luminescence. Potency, µM (series often up to 57.5 µM), for the others: top-dose activity, negative = inhibition, most hits filed as inhibitors. hit rate 0.17% among 330,000. AID 485367;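 note: potency is the fitted concentration of half-maximal effect; 0% = uninhibited 1x PFK enzyme wells and -100% = no-enzyme wells; nearly all actives have a fitted effect of over 60% in size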
Target sequence (O15648 whole entry, looked up): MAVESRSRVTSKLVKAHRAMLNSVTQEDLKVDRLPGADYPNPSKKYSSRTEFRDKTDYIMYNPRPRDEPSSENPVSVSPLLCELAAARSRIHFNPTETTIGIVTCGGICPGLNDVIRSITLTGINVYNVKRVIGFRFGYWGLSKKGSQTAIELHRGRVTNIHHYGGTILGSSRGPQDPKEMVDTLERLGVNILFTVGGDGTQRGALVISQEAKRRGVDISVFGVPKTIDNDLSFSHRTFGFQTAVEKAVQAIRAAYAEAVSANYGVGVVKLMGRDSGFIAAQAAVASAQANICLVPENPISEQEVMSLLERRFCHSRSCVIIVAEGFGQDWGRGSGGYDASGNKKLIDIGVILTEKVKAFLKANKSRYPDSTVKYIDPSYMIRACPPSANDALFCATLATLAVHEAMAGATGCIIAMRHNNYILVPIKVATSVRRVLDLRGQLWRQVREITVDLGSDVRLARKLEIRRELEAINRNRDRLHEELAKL
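PFK 1.25 nM, F6P 0.5 mM, ATP 0.1 mM, 0.1 M TEA pH 8.0, 5 mM MgCl2, 0.01% Tween20, 0.1% BSA; 45 min RT. ADP-Glo readout. qHTS titration up to 57 uM; curves fitted, compounds curve-classed.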
Tb PGK inh = inhibitors of T. brucei phosphoglycerate kinase; P07378; Potency, µM (top dose mostly 57.5 µM), without a hit: at the highest dose activity change, negative = inhibition, hits mostly inhibitors; PGK/GAPDH coupled, Kinase-Glo luminescence, 60 min; hit rate 0.043% among 380,000; note: potency is the fitted concentration of half-maximal effect; nearly all actives have a fitted effect of over 60% in size
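Luminescent ATP detection (Kinase-Glo Plus) follows a 60-minute room-temperature incubation, with wells lacking PGK as controls. Buffer: 100 mM TEA (pH 7.6), 5 mM MgCl2, 0.01% Tween-20. Coupling enzyme GAPDH (100 nM final) supplies unstable 1,3-BPG in-well.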
PI5P4K alpha inh = inhibitors of human PI5P4K alpha | PI5P4Kalpha enzyme, ADP-Glo luminescence, 60 min; stronger effect = lower value | max response, % | hit rate 1.2% among 330,000 | AID 652105; active = max response of -50% or lower; inconclusive = between -30% and -50%; inactive = -30% or higher; note: value at the top dose of about 77 µM
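Compounds were pin-transferred onto PI5P4Kalpha and substrate in HEPES pH 7.4 buffer with EGTA, CHAPS and 5% DMSO. ATP (5 microM final) started the reaction, which ran 60 minutes at room temperature before ADP-Glo detection.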
The depositor's hits bear a star; i = inactive; ? = inconclusive; nt = no result shown; ! = a repeat was not active. Unless noted, calls come from the whole dose curve; as a rule, active = well fitted curve in the direction sought with a large enough effect; inconclusive = small, poorly fitted or top-dose-only effect, or another doubt; inactive = no such curve, though single readings can be large; an effect the other way counts as inactive or inconclusive. Unless noted, % is set by controls: 0 for no effect and ±100 for the full control effect.

SMILES	PI4K2A inh	Pin1 inhibitor	Tb PFK inh	Tb PGK inh	PI5P4K alpha inh
CCCCOc1ccc(-c2c(C(=O)Nc3ccccc3)c(C)[nH]c(=S)c2C#N)cc1	-5.3	-2.1%	-5.7%	-6.5%	-53.3*
CC(C)=CCc1c(O)cc(O)c2c1OC(c1ccc(O)cc1)CC2=O (stereo not drawn)	-2.9	?	nt	i	-63.2*
CC(=O)c1cc(-c2ccccc2)c(=O)n2c1CCC2	-0.9	nt	nt	nt	nt
O=c1c2ccccc2nc2sc(NCc3ccccc3)nn12	nt	-10.9%	nt	nt	nt
Cc1ccc(C(=O)c2coc3c2C(=O)C(=O)c2ccccc2-3)cc1	-7.0	0.0%	-2.4%	nt	nt
CCOC(=O)C1(Cc2ccc(OC)cc2)CCN(C(=O)C2=CCCC2)CC1	5.5	2.3%	1.1%	i	-94.5*
N#CCSc1nnc(SCC#N)s1	5.6	3.6%	-1.1%	-4.0%	-75.0*
Cc1ccc(CNC(=O)[C@H](C)[C@H]2C[C@]2(C)[C@H](NC(=O)OCc2ccccc2)c2ccccc2)o1	0.5	2.4%	-8.1%	9.5%	-52.0*
S=C(Nc1ccccn1)c1ccccn1	-13.5	1.5%	?	-6.0%	-94.9*
Cc1ccc(/C=C/C(=O)NCc2ccccn2)o1	-1.7	?	?	?	-63.6*
O=C1CCC[C@H]2C[C@H](NCc3cccc(F)c3)CC[C@]23CCCN13	4.0	nt	nt	nt	nt
O=C(O)Cc1nnc(-c2cc3ccccc3[nH]2)s1	nt	15.5%	nt	nt	nt
CC1CCCCN1CCCOC(=O)c1ccc(OC2CCCCC2)cc1 (stereo not drawn)	1.6	nt	nt	nt	nt
c1ccc2c(c1)Cn1c-2nc2ccccc21	-52.6*	-1.5%	-17.7%	?	?
COc1cccc(C2c3c(ncn(-c4cccnc4)c3=N)Oc3ccc4ccccc4c32)c1 (stereo not drawn)	nt	3.5%	nt	nt	nt
CN(C)/C=C/C1=C([N+](=O)[O-])C(c2cccc([N+](=O)[O-])c2)NC(=O)N1 (stereo not drawn)	-2.3	9.2%	0.5%	4.3%	-82.9*
C=CCN(c1ccccc1)S(=O)(=O)c1cccc(C(=O)O)c1	2.7	-11.8%	-1.8%	i	-0.8
CCN1CCN(Cc2ccc(NC(=O)c3ccc(C)c(NC(=O)C(=O)c4c[nH]c5ccccc45)c3)cc2C(F)(F)F)CC1	-8.6	13.5%	4.9%	2.1%	-76.9*!
Cc1ccc2nc(/C(C#N)=C/c3cccc(Br)c3)[nH]c2c1	4.2	32.8%	nt	-26.6%	nt
S=c1[nH]nc(-c2cc(-c3ccco3)[nH]n2)n1-c1ccccc1Cl	-4.0	-3.4%	-0.1%	-10.5%	-56.6*
N#Cc1ccc(C(C(=O)Nc2ccc3c(c2)OCCO3)n2c(=O)c(-c3ccco3)nc3ccccc32)cc1 (stereo not drawn)	-5.3	nt	nt	nt	?
Cc1ccccc1N1CCN(CCc2nnc3n2CCCC3)CC1	-0.9	nt	nt	nt	nt
O=C(Nc1ccccc1)c1ccc2nc(-c3ccco3)c(-c3ccco3)nc2c1	-51.2*	?	-2.5%	-6.7%	nt
Cc1cc(OCCOCC[N+](C)(C)Cc2ccccc2)ccc1C(C)(C)CC(C)(C)C	-1.8	nt	nt	nt	nt
O=C(CSc1nc2ccccc2c(=O)n1-c1ccc(Cl)cc1)NNC(=S)Nc1ccccc1	1.9	nt	nt	nt	nt
SMILES	PI4K2A inh	Pin1 inhibitor	Tb PFK inh	Tb PGK inh	PI5P4K alpha inh
CCCCCOc1ccc(C2C(C(=O)c3ccc(C)o3)=C(O)C(=O)N2c2cc(C)on2)cc1 (stereo not drawn)	-1.8	2.2%	-3.6%	i	-55.2*
CNC(=O)CSc1nc2nn(-c3ccccc3)c(=O)c-2c2n1CCCCC2	1.2	3.1%	-6.6%	i	nt
NC(N)=NN=C(/C=C/c1ccc([N+](=O)[O-])o1)/C=C/c1ccc([N+](=O)[O-])o1	-20.3	nt	nt	nt	nt
CCOC(=O)CSc1nc2c(c(=O)[nH]c(=O)n2C)n1CCc1ccccc1	5.5	11.5%	-0.3%	-2.1%	5.1
Fc1ccc(-c2cc(-c3nnc4sc(-c5cccs5)nn34)[nH]n2)cc1	3.5	nt	nt	nt	nt
CCN(CC)C(=O)CC[C@H]1CC[C@]2(CCCN(CC3CC3)C2)O1	-5.5	nt	nt	nt	nt
COc1ccc(C)cc1-n1nnnc1SC/C(O)=C(\C#N)c1nc2ccccc2[nH]1	-7.1	42.2%	-2.3%	-9.3%	?
O=[N+]([O-])c1cc2oc3c(c2c(C=NCc2ccccc2)c1O)CCCC3	-5.0	1.5%	4.7%	-9.0%	-50.4*
C#CCOCCOCCOCCNc1nc(N2CCN(C(=O)[C@H](CCCN=C(N)N)n3cc(C(N)[C@H](C)CC)nn3)CC2)nc(N2CCN(C(=O)[C@H](CCCN=C(N)N)n3cc(C(N)[C@@H](C)CC)nn3)CC2)n1 (stereo partly drawn)	-4.6	-5.2%	-3.6%	i	-60.9*
Cc1ccc(SC[C@H](c2ccccc2)N2CCN(CCc3ccccc3)CCC2=O)cc1	-0.9	9.2%	-0.7%	4.5%	-0.7
O=C(Cc1ccccc1)Nc1sc2c(c1C(=O)Nc1cccc(Cl)c1)CCCC2	nt	17.5%	nt	nt	nt
COC(=O)/C=C1\SC(=NC(=O)c2ccc(-c3ccccc3)cc2)NC1=O	-5.8	2.0%	-0.4%	-7.7%	-63.1*
CC(C)C[C@@H]1COc2cc(Br)ccc2S(=O)(=O)N1Cc1cn(Cc2ccc(Br)cc2)nn1	3.0	nt	nt	nt	nt
N#C/C(=C/c1ccc(-c2cccc([N+](=O)[O-])c2)o1)C(=O)Nc1nc(-c2cccs2)cs1	-13.7	1.1%	nt	1.2%	-61.7*
COc1cc([C@@H]2Oc3cc(C4Oc5cc(O)cc(O)c5C(=O)[C@H]4O)ccc3O[C@H]2CO)ccc1O (stereo partly drawn)	-3.6	-1.6%	2.8%	i	-52.1*
CC(=O)c1cnc2c(C(=O)O)cnn2c1C	-0.9	-10.6%	-0.5%	-2.9%	nt
COc1ccccc1OCC(=O)N/N=C(\C)c1ccc2ccccc2c1	1.6	nt	nt	-8.5%	-68.5*
Cc1cccn2c(=O)c3cc(C#N)c(=NC(=O)c4ccccc4)n(Cc4ccco4)c3nc12	?	?	nt	-3.2%	-73.3*!
Brc1c(-c2ccccc2)nc2n1Cc1ccccc1-2	-1.3	6.7%	-5.5%	-0.6%	-3.7
C#CCOCCOCCOCCNc1nc(N2CCN(C(=O)CCCCCCCCCCNC(=O)[C@H](CCCCN)n3cc(CCO)nn3)CC2)nc(N2CCN(C(=O)CCCCCCCCCCNC(=O)[C@H](CCCN=C(N)N)n3cc(C[C@@H](C)CC)nn3)CC2)n1	-2.4	?	-4.6%	14.5%	-65.7*
Cc1cc(-c2csc(NC(=O)c3ccc(C#N)cc3)n2)c(C)n1Cc1ccco1	?	-10.9%	2.9%	8.5%	-62.3*
CCN(C(=O)c1ccc(Br)o1)C1CCS(=O)(=O)C1 (stereo not drawn)	-2.3	2.3%	-11.0%	-8.4%	4.0
O=[N+]([O-])c1cccc(S(=O)(=O)N2CCN(S(=O)(=O)c3ccc4c(c3)OCCO4)CC2)c1	nt	-13.3%	nt	nt	nt
NC(=S)N=Nc1c(O)cc(O)c2[nH]c(=O)ccc12	?	nt	nt	?	-72.4*
COc1ccccc1C(=O)Nc1nc2ccccc2s1	-71.5*	-0.1%	-25.6%	?	?
CC(=O)N1CCN(c2ccc(O)cc2)CC1	0.2	nt	nt	nt	nt
O=C(NC1CCCCN(Cc2cccc(C(F)(F)F)c2)C1=O)c1ccc(Cl)c(Cl)c1 (stereo not drawn)	0.1	nt	nt	nt	nt
C/C(=C(/OCCOc1ccc(Cl)cc1)c1ccc(Cl)cc1Cl)n1ccnc1	3.3	nt	nt	nt	nt
NC(=S)N=Nc1c(O)[nH]c2ccc(F)cc12	-5.2	-1.1%	-3.8%	i	-9.7
Nc1ccc(S(=O)(=O)N2CCCN(S(=O)(=O)c3ccc4c(c3)OCCO4)CC2)cc1	nt	-0.6%	nt	nt	nt
